Screening results: PubChem, several laboratories
GAA850 FXN act = FXN promoter activators, primary screen, cell-based, luciferase luminescence, HEK293 lucGAA850; HEK293 lucGAA850 FXN promoter luciferase reporter, 24 h; percent of 10 µM SAHA response; activation, % at 6 µM; actives 0.56% (n = 360,000);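 active means activation above the average of all compounds screened plus 3 SD, cutoff fixed separately per campaign, cut at about 7.5% in these data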;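 further: 0% = DMSO wells and 100% = 10 µM SAHA wells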
AI-2 QS mod = Vibrio harveyi AI-2 quorum sensing modulators, primary screen, JMH597 strain, luminescence/OD600 ratio; Vibrio harveyi JMH597 AI-2 luminescence/OD600 ratio, 9 h; active compounds read low; strain lacks LuxN and CqsS sensors; 0 = neutral-control median; activity change, % at 7.5 µM; actives 0.4% (n = 300,000); in the data active means activity change below about -75%, passing the limit was not always enough; inconclusive means no clear call, values can overlap the other calls;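 further: luminescence divided by OD600 gain over 9 h not by final OD600 alone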
HSP90 inh = HSP90 inhibitors, primary screen, cell lysate, luminescence | Heat shock protein HSP 90 (rabbit reticulocyte lysate; luciferase refolding) | inhibition, % at 5.6 µM | actives 0.91% (n = 290,000) | Rabbit reticulocyte lysate, luciferase refolding luminescence, 3 h;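 active means inhibition above the screen-wide mean plus 3 SD, computed separately per campaign, cut at about 16% in these data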;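 further: 0% = DMSO wells and 100% = 60 µM geldanamycin wells; inhibitors lower the luminescence because luciferase stays unfolded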
HSF1 inhib = HSF1 inhibitors in luciferase reporter cells, primary screen, cell-based, NIH3T3, luminescence. actives 0.77% (n = 300,000). NIH3T3-HGL HSE-luciferase, MG132-induced, luminescence 8 h; active compounds read low. activity change, negative = inhibition, % at 7.5 µM (by protocol);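 active means more than half of replicate wells show activity change below -50%, luminescence cut by over half; inconclusive means some wells, but at most half, below -50%; inactive means no replicate well below -50%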;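 further: luciferase reports HSF-1 transcriptional activity via heat shock element; 0% = median of DMSO wells and -100% = zero luminescence signal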
SMARCA2 act = SMARCA2 (BRM) function activators, primary screen, cell-based, luminescence, high throughput; MG213 cells, MMTV-luciferase reporter, dexamethasone, overnight; activation, % at 9.1 µM; actives 1% (n = 370,000); in the data active means activation above about 7.8%;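 further: 0% = vehicle wells and 100% = reference activator wells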
PG9 binder = binders of HIV-1 gp120 antibody PG9, primary screen, biochemical, TR-FRET | AID 624416, 2012 | inhibition, % at 6.7 µM | TR-FRET gp120-PG9 antibody binding | actives 0.43% (n = 360,000); in the data active means inhibition above about 8.5%
JMH597 growth = Vibrio harveyi growth inhibition, confirmation, counter-screen for AI-2 quorum sensing project, JMH597 strain, OD600 absorbance; shares compounds with AI-2 QS mod; 9 h; lacks LuxN and CqsS sensors; growth inhibition, % at 7.5 µM; actives 1% (n = 750); AID 2726, 2010;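 active means every replicate shows growth inhibition above 50%; inconclusive means at least half, but not all, replicates pass that cutoff; inactive means fewer than half of replicates pass it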
BB721 lum counter = luminescence inhibition in constitutive-on V. harveyi, confirmation, counter-screen for LuxS inhibitor project, strain BB721, luminescence readout. Vibrio harveyi BB721 luminescence, 9 h. actives 95% (n = 750). inhibition, % at 7.5 µM. shares compounds with AI-2 QS mod;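 active means inhibition above about 80% in every replicate, not just on average, limit read from the data; inconclusive means at least half of replicates past the limit, but not all; inactive means fewer than half of replicates past the limit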
BB721 growth rt = growth inhibition of V. harveyi BB721, confirmation, cytotoxicity control for AI-2 quorum sensing inhibitors, strain BB721, absorbance OD600; shares compounds with AI-2 QS mod; Vibrio harveyi BB721 growth, 9 h; growth inhibition, % at 7.5 µM; actives 3% (n = 750);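 active means every replicate shows growth inhibition above 50%; inconclusive means at least half but not all replicates above 50% inhibition; inactive means under half of replicates above 50% inhibition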
JMH597 AI-2 mod = Vibrio harveyi AI-2 signaling luminescence modulation – JMH597 strain, confirmation. shares compounds with AI-2 QS mod. Vibrio harveyi JMH597 AI-2 quorum sensing luminescence, 9 h; luxN and CqsS knockout, AI-2 only. inhibition, % at 7.5 µM. actives 97% (n = 750);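 active means every replicate shows more than 75% inhibition of signal versus neutral control wells; inconclusive means half to three quarters of replicates exceed 75% inhibition; inactive means fewer than half of replicates exceed 75% inhibition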
* marks the source's active call; other numbers are inactive results; ? = inconclusive; / = no result shown. Sampled rows, rich in hits. Any-hit rate of the full collection: about 3.4%.

SMILES | GAA850 FXN act | AI-2 QS mod | HSP90 inh | HSF1 inhib | SMARCA2 act | PG9 binder | JMH597 growth | BB721 lum counter | BB721 growth rt | JMH597 AI-2 mod
COc1ccc(CN=CC2=C(O)CC(C)(C)CC2=O)cc1 | 3 | -80* | -1 | 4 | 0 | -1 | 23 | 88* | 13 | 92*
CCCCc1nnc(NC(=O)Cn2cnc3ccccc3c2=O)s1 | 0 | -95* | 0 | -2 | -4 | -2 | 32 | 99* | 27 | 99*
O=C(NCc1nc(-c2ccccc2)no1)c1ccc(Br)o1 | 1 | -95* | -2 | 1 | -2 | 1 | -24 | 98* | -28 | 99*
Cc1ccc(Cn2nnc3c2-c2ccccc2S(=O)(=O)N(C)C3)cc1 | / | / | / | / | -6 | / | / | / | / | /
CC(C)CC(NC(=O)OCc1ccccc1)C(=O)NCC(=O)NCC(=O)OCc1ccccc1 (stereo not drawn) | / | / | / | / | -2 | 0 | / | / | / | /
O=C(CSc1ncc(-c2ccccc2)[nH]1)Nc1ccccc1 | -1 | -82* | 0 | 1 | 2 | 0 | 16 | 93* | 23 | 94*
CCCCNC(=O)COC(=O)c1ccc(NS(=O)(=O)c2ccc3c(c2)OCCO3)cc1 | 2 | -92* | 5 | -3 | 4 | 1 | 15 | 98* | -14 | 99*
COC(=O)[C@]12C[C@H](CC(=O)NCCCCc3ccccc3)C(=O)N(Cc3ccco3)C1=C[C@H](C(C)(C)C)O[C@@H]2C | / | / | / | / | -5 | / | / | / | / | /
CCCCCc1nnc(NC(=O)Cn2cnc3ccccc3c2=O)s1 | 0 | -94* | -2 | 19 | -3 | 3 | -1 | 98* | -5 | 99*
C[C@H](CO)N1C[C@H](C)[C@@H](CN(C)C(=O)Nc2ccc3c(c2)OCO3)OCc2cn(nn2)CCCC1=O | / | / | / | / | 0 | 1 | / | / | / | /
CC12CCC(=O)N1C(C(=O)Nc1ccc(SC(F)F)cc1)CS2 (stereo not drawn) | 0 | -94* | / | -3 | -1 | -1 | 24 | 95* | 17 | 96*
O=C(NCCOc1ccccc1)c1cccc(S(=O)(=O)NCc2ccccc2)c1 | 0 | -97* | / | 2 | -4 | 1 | ? | 99* | 9 | 99*
COc1cccc(-c2nnc(NC(C)=O)o2)c1 | 2 | 16 | / | -2 | 1 | 2 | / | / | / | /
COC(=O)[C@]1(Cc2ccccc2)NC=C(C(=O)c2ccccc2)[C@@H]1c1cccs1 | / | / | / | / | -2 | -1 | / | / | / | /
O=C1[C@H](c2ccccc2)[C@@H](c2ccncc2)N1c1ccncc1 | / | / | / | / | 0 | 1 | / | / | / | /
CC(C)(C)C(=O)COc1ccccc1[N+](=O)[O-] | 3 | 2 | -4 | -9 | 1 | 0 | / | / | / | /
COc1ccc(Nc2nc3cc(C)ccc3cc2C#N)c(OC)c1 | -4 | 23 | -1 | -2 | 1 | 0 | / | / | / | /
N/C(=N\OC(=O)CCc1ccccc1)c1ccccc1Cl | 4 | -85* | -4 | 13 | 7 | -1 | 9 | 92* | 4 | 92*
O=C(C(=O)N1CCC(CNC(=O)c2sc3ccccc3c2Cl)CC1)c1cccs1 | / | / | / | / | -8 | 2 | / | / | / | /
